Measurements published in PubChem BioAssay (EPA / NIEHS).
Calls of active or inactive are those of the source. How the source made its calls: active means hit-call score of the fitted dose curve at least 0.9, where 1 is the maximum; inactive means score below 0.9.

read-out: Apoptosis regulator Bcl-2 (Homo sapiens) (UniProt P10415); assay: LTEA_HepaRG_BCL2: Life Technologies and Expression Analysis (LTEA) Assay for Bcl-2 gene using HepaRG (AID 2283475); settings: mRNA level, 48 h; actives raise or lower the signal
In short: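 qRT-PCR of BCL2 transcript, normalized to three housekeeping genes (ACTB, GAPDH, POLR2A), after 48 h chemical exposure of HepaRG cells; concentrations top 100 uM with half-log dilutions, 0.5% DMSO vehicle, duplicates; changes up or down fitted relative to vehicle.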

Chain of Apoptosis regulator Bcl-2 (Homo sapiens) (P10415 whole entry, looked up): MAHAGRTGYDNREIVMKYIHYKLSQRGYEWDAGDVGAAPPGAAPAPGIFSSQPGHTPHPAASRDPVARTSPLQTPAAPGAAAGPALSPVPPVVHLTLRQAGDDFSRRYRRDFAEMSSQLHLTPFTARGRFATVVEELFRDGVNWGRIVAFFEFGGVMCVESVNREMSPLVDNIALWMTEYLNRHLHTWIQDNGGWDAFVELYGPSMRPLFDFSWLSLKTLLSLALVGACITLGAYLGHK

| SMILES | outcome | AC50 |
| --- | --- | --- |
| CNC(=O)Oc1cccc2ccccc12 | inactive | – |
| CCSC(=O)N1CCCCCC1 | inactive | – |
| COc1ccc(-c2ccccc2)cc1NNC(=O)OC(C)C | inactive | – |
| CC(C)=CC1C(C(=O)OCc2coc(Cc3ccccc3)c2)C1(C)C (stereo unspecified) | inactive | – |
| OC(c1ccc(Cl)cc1)(c1ccc(Cl)cc1)C(Cl)(Cl)Cl | – | 86.4 µM (active) |
| COC(=O)NS(=O)(=O)c1ccc(N)cc1 | inactive | – |
| CC(C)Oc1cccc(NC(=O)c2ccccc2C(F)(F)F)c1 | inactive | – |
| CS(=O)(=O)c1cc(C(F)(F)F)ccc1C(=O)c1cnoc1C1CC1 | inactive | – |
| CCOP(=O)(OCC)Oc1nc(Cl)c(Cl)cc1Cl | – | 68.4 µM (active) |
| CCOP(=S)(OCC)Oc1nc(Cl)n(C(C)C)n1 | inactive | – |
| CCOc1nc(F)cc2nc(S(=O)(=O)Nc3c(Cl)cccc3Cl)nn12 | inactive | – |
| COP(=S)(OC)SCn1nnc2ccccc2c1=O | inactive | – |
| CNC(=O)N(C)c1nnc(C(C)(C)C)s1 | inactive | – |
| Clc1nc(Cl)nc(Nc2ccccc2Cl)n1 | inactive | – |
| Nc1c(Cl)c(Cl)nc(C(=O)O)c1Cl | inactive | – |
| Nc1c(Cl)c(F)nc(OCC(=O)O)c1Cl | inactive | – |
| CC1(C)CCC(=Cc2ccc(Cl)cc2)C1(O)Cn1cncn1 (stereo unspecified) | inactive | – |
| CSC(=O)c1c(C(F)F)nc(C(F)(F)F)c(C(=O)SC)c1CC(C)C | – | 49.8 µM (active) |

| SMILES | outcome | AC50 |
| --- | --- | --- |
| CCCCC(C#N)(Cn1cncn1)c1ccc(Cl)cc1 (stereo unspecified) | inactive | – |
| O=C(O)c1c(Cl)ccc2cc(Cl)cnc12 | inactive | – |
| O=P(O)(O)CCCl | inactive | – |
| Cc1cnc(C2=NC(C)(C(C)C)C(=O)N2)c(C(=O)O)c1 (stereo unspecified) | inactive | – |
| CCOC(=O)C(C)OC(=O)c1cc(Oc2ccc(C(F)(F)F)cc2Cl)ccc1[N+](=O)[O-] (stereo unspecified) | inactive | – |
| COC(=O)N(C(=O)N1CO[C@@]2(C(=O)OC)Cc3cc(Cl)ccc3C2=N1)c1ccc(OC(F)(F)F)cc1 | inactive | – |
| CC1(C)C(C=C(Cl)Cl)C1C(=O)OC(C#N)c1cccc(Oc2ccccc2)c1 (stereo unspecified) | inactive | – |
| Cc1cc(C)nc(Nc2ccccc2)n1 | inactive | – |
| O=c1n(Cl)c(=O)n(Cl)c(=O)n1Cl | inactive | – |
| CO/N=C(/C1=NOCCO1)c1ccccc1Oc1ncnc(Oc2ccccc2Cl)c1F | – | 29.7 µM (active) |
| COCC(=O)N(c1c(C)cccc1C)C(C)C(=O)OC (stereo unspecified) | inactive | – |
| C=CCOC(=O)C(C)(C)OC(=O)c1cc(-n2c(=O)cc(C(F)(F)F)n(C)c2=O)ccc1Cl | inactive | – |
| COC(=O)c1c(C(F)F)nc(C(F)(F)F)c(C2=NCCS2)c1CC(C)C | inactive | – |
| CN=C=S | inactive | – |
| CC(C)NC(=O)N1CC(=O)N(c2cc(Cl)cc(Cl)c2)C1=O | inactive | – |
| COc1cc(OC)nc(NC(=O)NS(=O)(=O)c2ncccc2OCC(F)(F)F)n1 | inactive | – |
| COP(=O)(OC)O/C(C)=C/C(=O)N(C)C | inactive | – |
| CCOc1cc(C(C)(C)C)ccc1C1COC(c2c(F)cccc2F)=N1 (stereo unspecified) | inactive | – |
